# From PubChem BioAssay (NCI)
# About 83,000 compounds went through this panel and 20% of them were active in at least one assay; those are over-represented in the sample as a whole.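 96-well plates, one dose, 48 hours. Percent growth reported; active if below 10.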 Values without a mark were called inactive. The source made the active and inactive calls.
# Assays:
# Experiment in all cases: NCI-60 one-dose screen, 48 h (100 = growth as untreated, 0 = no growth, -100 = all killed)
# Conditions in all cases: 10 µM unless noted
# HCT-15 colon = tested on: HCT-15 colon
# HT29 colon = tested on: HT29 colon
# SNB-75 CNS = tested on: SNB-75 CNS
# U251 CNS = tested on: U251 CNS
# PC-3 prostate = tested on: PC-3 prostate
# SK-MEL-5 melanoma = tested on: SK-MEL-5 melanoma
# UACC-62 melanoma = tested on: UACC-62 melanoma
# LOX IMVI melanoma = tested on: LOX IMVI melanoma
# SK-MEL-28 melanoma = tested on: SK-MEL-28 melanoma
# SK-MEL-2 melanoma = tested on: SK-MEL-2 melanoma
# EKVX NSCLC = tested on: EKVX NSCLC
# SN12C renal = tested on: SN12C renal
# UO-31 renal = tested on: UO-31 renal
# TK-10 renal = tested on: TK-10 renal
# ACHN renal = tested on: ACHN renal
# CAKI-1 renal = tested on: CAKI-1 renal
# A498 renal = tested on: A498 renal
# CCRF-CEM leukemia = tested on: CCRF-CEM leukemia
# MOLT-4 leukemia = tested on: MOLT-4 leukemia
Compound,growth (HCT-15 colon),growth (HT29 colon),growth (SNB-75 CNS),growth (U251 CNS) [%],growth (PC-3 prostate) [%],growth (SK-MEL-5 melanoma),growth (UACC-62 melanoma),growth (LOX IMVI melanoma),growth (SK-MEL-28 melanoma),growth (SK-MEL-2 melanoma),growth (EKVX NSCLC),growth (SN12C renal),growth (UO-31 renal),growth (TK-10 renal),growth (ACHN renal) [%],growth (CAKI-1 renal),growth (A498 renal),growth (CCRF-CEM leukemia),growth (MOLT-4 leukemia)
O=C1CSC(c2c(Cl)cccc2Cl)N1c1nc(Cl)cc(=O)[nH]1 (configuration not stated),123%,111%,113%,112,73.1,97%,102%,104%,115%,78.3%,119%,108%,79.8%,161%,111,117%,121%,67.3%,171%
CC1=C(C)C(=O)C(Nc2cccc(C(=O)OC(C)(C)C)c2)=C(Br)C1=O,73.2%,118%,59.7%,90.7,71.7,96%,79.2%,34.9%,101%,106%,103%,85.7%,71.6%,122%,87.5,96.4%,87.3%,8.53% (active),12.5%
O=C1CCC(C(=O)NCCNCCNC(=O)C2CCC(=O)N2)N1 (configuration not stated),99.8%,89.8%,101%,97.7,78.5,91.3%,99.4%,96.5%,112%,99.8%,100%,96.9%,96.5%,100%,–,98.8%,89.9%,88.7%,97.2%
Cc1ncc(C(=O)Nc2ccc(CN3CCN(C)CC3)c(C(F)(F)F)c2)cc1C#Cc1ccc(N)nc1,6.59% (active),18.1%,-57.3% (active),17.6,10.9,-100% (active),-70.2% (active),-94.9% (active),-46.2% (active),-55% (active),9.23% (active),2.89% (active),-27% (active),-28.2% (active),–,-71.1% (active),-64.1% (active),18.6%,25.9%
COc1ccc(-c2nc3sc(-c4ccccc4)cn3n2)cc1,30.4%,29.6%,65.2%,78.8,66.5,34.4%,57.2%,54.4%,67.6%,–,62.7%,62.6%,61.7%,106%,67.5,60%,43.7%,64.2%,50.7%
C#C[C@]1(O)CC[C@H]2[C@@H]3CC=C4c5sc(Nc6ccccc6)nc5CC[C@]4(C)[C@H]3CC[C@@]21C,-28.1% (active),6.31% (active),-22.2% (active),13.8,10.4,14.2%,19.6%,–,-19.9% (active),16.7%,36.3%,29.2%,13.5%,56.8%,20.1,21.5%,-37.1% (active),6.66% (active),–
N#CC1=C(N)Oc2c(sc3c(Br)cccc23)C1c1ccc(Br)cc1 (configuration not stated),22.4%,1.76% (active),15%,14,15.3,15.6%,21.2%,21.6%,50.6%,8.78% (active),45.6%,25.8%,36.3%,54.6%,56,–,23.9%,10.1%,7.14% (active)
CN1CCN(c2ccc(-c3ccc4ncc(C#N)c(Nc5ccc(F)c(Cl)c5)c4c3)cc2)CC1,-12.9% (active),18.2%,75.5%,50,45.8,58.1%,69.7%,43%,-43.1% (active),48.3%,54.4%,59.9%,30.4%,36.3%,18.9,33.8%,-7.38% (active),13.1%,35.7%
COc1nc2ccc(C)cc2cc1-c1nc2c(cnn2-c2ccc(Br)cc2)c(=O)[nH]1,40.5%,10.3%,25.9%,15.2,28.1,51.1%,29.1%,34.1%,39.3%,48.2%,53.5%,48.5%,45.7%,77.3%,37.6,48.1%,7.08% (active),17.9%,58.9%
COc1ccc(C(=O)C(C)C)c2ccccc12,99.6%,106%,115%,110,93.4,109%,106%,96.4%,126%,–,94.7%,109%,90.8%,90.5%,100,97.9%,99%,-25.6% (active),97.2%
C[C@]12CC[C@@H]3c4cc(OC(F)F)c(OS(N)(=O)=O)cc4CC[C@H]3[C@@H]1CC[C@@H]2OS(N)(=O)=O,20.1%,106%,-3.22% (active),33.1,52.2,27%,54.1%,–,50%,36.1%,19%,42%,42.9%,100%,40.6,39.1%,94.8%,22.9%,20.6%
COc1cc2cc(Oc3ccc(NC(=O)Nc4ccc(Cl)c(C(F)(F)F)c4)cc3)c(C)nc2cc1OCCN1CCOCC1,13.7%,12%,53.3%,14.8,13,-34.7% (active),29.9%,9.99% (active),42.9%,31.4%,17.2%,10.1%,28.2%,42.8%,10,18.7%,41.5%,10.4%,-4.07% (active)
O=c1[nH][n+](-c2ccc(Br)cc2)no1,33.5%,90%,77.1%,73.3,70.7,57.8%,9.27% (active),7.47% (active),61.2%,55.8%,60.8%,66.7%,22.7%,63.8%,37.8,–,93.8%,55.1%,41.5%
CCOC(=O)/C=C1\S/C(=N\Nc2ccc([N+](=O)[O-])cc2[N+](=O)[O-])N(Cc2ccccc2)C1=O,35.8%,85.9%,55.7%,71.7,64.5,96.8%,74.1%,86%,98.6%,102%,86.4%,57.3%,66.4%,115%,84.3,81.1%,70.4%,39.6%,67.5%
CN(C)CCNc1nc2ccccc2c2c(=O)c3cc(F)ccc3sc12,22.7%,-3.23% (active),54.9%,41.4,40.4,–,53.4%,-64.3% (active),55.6%,87.3%,67.7%,50.8%,25.2%,55.4%,21.4,14%,17.6%,24.4%,-3.39% (active)
COc1cc(C(=O)c2cc(C)c3[nH]c4ccc(O)cc4c3c2C)cc(OC)c1OC,8.88% (active),14.5%,37.3%,11.5,24.9,-49.4% (active),59.8%,13%,55.7%,62.3%,35.9%,25%,22.2%,93.3%,24.3,24.5%,-12.7% (active),15.5%,15.1%
Fc1cc2c(cc1Cl)N(c1ncnc3ccc(-c4cnc5cnccn45)cc13)CC2,99.1%,87.9%,69.2%,91.1,81.9,95.3%,80.5%,91%,97.1%,102%,63.4%,79.3%,42.1%,96.9%,60.4,–,45.6%,108%,98.9%
